# Sm TGR inh = S. mansoni TGR enzyme inhibition | purified TGR, DTNB reduction, TNB absorbance 405 nm | 3% of 360,000 active | Potency, µM (highest dose often 114 µM), for inactives: at the top dose activity change, negative = inhibition, most hits filed as inhibitors | AID 485364; note: potency is the fitted concentration of half-maximal effect; % is set by controls: 0 for no effect and ±100 for the full control effect; nearly all actives have a fitted effect of over 60% in size
#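 TGR 20 nM + NADPH 100 uM (dispensed conc.), cpd preinc 15 min RT; start with NADPH (500 uM addition) then DTNB (15 mM addition). Kinetic TNB absorbance, 405 nm filter. Four-parameter Hill fit across titration.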
# FBPA Giardia inh = blocks Giardia fructose-bisphosphate aldolase activity; A8B2U2; purified Giardia FBPA; Potency, µM (titrated, usually from 59.6 µM), for inactives: at the highest dose activity, negative = inhibition, usual class: inhibitors; 0.71% of 290,000 active; AID 2451; note: potency is the fitted concentration of half-maximal effect; % is set by controls: 0 for no effect and ±100 for the full control effect; nearly all actives have a fitted effect of over 55% in size
#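 40 nM FBPA preincubated 10 min at RT with compound (up to 57.5 uM final), then substrate plus GAPDH/TPI/NAD/arsenate coupling and diaphorase/resazurin added. Fluorescence read after 20 min at RT, 525/598 nm.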
# LmPK inhibitor = LmPK (Leishmania mexicana) enzyme inhibition. Q27686. purified LmPK, Kinase-Glo ATP luminescence, 1 h. Potency, µM (top dose mostly 57.5 µM), without a hit: top-dose activity change, negative = inhibition, actives largely listed as inhibitors. 0.37% of 290,000 active. AID 1721; note: potency is the fitted concentration of half-maximal effect; % is set by controls: 0 for no effect and ±100 for the full control effect
# Target sequence (Q27686 whole entry, looked up): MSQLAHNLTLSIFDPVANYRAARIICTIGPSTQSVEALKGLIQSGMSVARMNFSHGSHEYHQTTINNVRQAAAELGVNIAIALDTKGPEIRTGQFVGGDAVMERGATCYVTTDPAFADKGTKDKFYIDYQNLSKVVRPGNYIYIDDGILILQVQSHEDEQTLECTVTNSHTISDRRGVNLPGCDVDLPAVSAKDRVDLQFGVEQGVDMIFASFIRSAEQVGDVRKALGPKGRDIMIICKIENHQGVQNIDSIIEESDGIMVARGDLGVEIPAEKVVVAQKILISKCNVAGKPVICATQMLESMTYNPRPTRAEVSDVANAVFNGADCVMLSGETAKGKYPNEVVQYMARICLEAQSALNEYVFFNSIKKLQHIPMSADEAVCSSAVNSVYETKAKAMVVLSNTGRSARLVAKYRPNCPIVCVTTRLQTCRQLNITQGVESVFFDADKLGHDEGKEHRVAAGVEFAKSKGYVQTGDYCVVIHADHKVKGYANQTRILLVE
#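 In 50 mM imidazole pH 7.2 with 7 mM MgCl2, LmPK (0.1 nM) turned over PEP (0.5 mM) and ADP (0.1 mM) for 1 h at room temperature. Luciferase read-out of ATP.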
# TbPYK inhibitor = inhibitors of Trypanosoma brucei pyruvate kinase; 0.12% of 410,000 active; Potency, µM (highest dose often 76.8 µM), for inactives: at the highest dose activity, negative = inhibition, usual class: inhibitors; TbPYK enzyme, Kinase-Glo Plus ATP luminescence, 45 min; note: potency is the fitted concentration of half-maximal effect; % is set by controls: 0 for no effect and ±100 for the full control effect; nearly all actives have a fitted effect of over 50% in size
#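 Glycolytic pyruvate kinase of T. brucei was incubated with substrate, test compound and 130 uM ADP for 45 minutes at room temperature. Luminescent Kinase-Glo Plus signal was measured after 10 minutes.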
# Cycloheximide cs = counter-screen hit for Shiga toxin inhibitors, cycloheximide. 12% of 300,000 active. max response, %. AID 2314. cell reporter, cycloheximide protein synthesis inhibition counterscreen; in the data active = max response mostly above about 13%, no sharp cut-off; inactive = mostly below about 14%; note: read at 38.3 µM for the half of the compounds with a filed dose; 0% is about no effect
# Shiga toxin inh = Shiga toxin inhibition; Vero cells, Shiga toxin protein synthesis inhibition reporter; inhibition, % at 38.7 µM; 9.2% of 290,000 active; AID 2315; in the data active = inhibition mostly above about 28%, no sharp cut-off; inactive = mostly below about 43%; note: 0% is about no effect
# * hit, by the source's call; ? = inconclusive; . = no result given; + = active, no number; [ ] = dose if it differs, or a comment. The sample as a whole holds a higher share of hits than the screen did. Unless noted, calls come from the whole dose curve; as a rule, active = well fitted curve in the direction sought with a large enough effect; inconclusive = small, poorly fitted or top-dose-only effect, or another doubt; inactive = no such curve, though single readings can be large; an effect the other way counts as inactive or inconclusive.
SMILES,Sm TGR inh,FBPA Giardia inh,LmPK inhibitor,TbPYK inhibitor,Cycloheximide cs,Shiga toxin inh
O=C(CCN1C(=O)c2ccccc2C1=O)Nc1ccc(-c2nc3ccccc3o2)cc1,4.2%,3.1%,5.2%,-6.7%,18.5*,82.8*
O=C(NCCN1CCNC1=O)c1ccc2sc([C@@H]3O[C@H](CO)[C@H](O)[C@H](O)[C@H]3O)nc2c1,.,.,.,0.6%,.,.
O=C(CNCc1cccs1)Nc1ccc(OC(F)(F)F)cc1,-7.8%,?,-1.2%,4.9%,19.7*,82.0*
C=C(CCC12O[C@H](C(=O)O)[C@@](O)(C(=O)O)[C@](C(=O)O)(O1)[C@H](OC(=O)/C=C/[C@@H](C)C[C@@H](C)CC)[C@H]2O)[C@@H](OC(C)=O)[C@H](C)Cc1ccccc1,.,?,.,.,6.7,17.7
O=C(O)c1cc(-c2ccc(/C=C3\NC(=O)N(c4ccccc4)C3=O)o2)ccc1Cl,50.1µM*,?,8.9%,-3.9%,-0.9,-3.4
Cc1ccc(NC(=O)c2cccc3ccccc23)cc1,-24.9%,-1.2%,1.4%,5.3%,32.5*,172.8*
Cc1ccc(C)c(CNC(=O)Nc2ccccc2)c1,-8.0%,-2.2%,1.9%,0.5%,30.5*,74.3*
CC(=O)N1N=C(c2cccc([N+](=O)[O-])c2)OC1c1ccccc1Cl (stereo not drawn),-31.0%,5.9%,7.1%,2.9%,-2.9,17.5
NC(=O)C1CCN(C(=O)CCSCc2ccccc2)CC1,-21.8%,-6.4%,-0.4%,1.7%,24.2*,7.5
COc1ccc(-n2c(C)c(C)c3c(N)ncnc32)cc1,-9.7%,1.2%,2.5%,-0.4%,6.9,1.8
COc1ccc(NC(=O)COC(=O)Cc2c(F)cccc2Cl)cc1,-17.5%,-1.5%,4.5%,2.8%,44.6*,33.5*
COc1ccc(NC(=O)NCc2ccccn2)cc1OC,0.4%,-4.9%,-3.2%,3.7%,0.5,12.3
Oc1cccc2c(NC(=S)Nc3ccc(SC(F)F)cc3)cccc12,-11.6%,1.77µM*,2.8%,-3.5%,82.3*,134.9*
CCc1ccc(NC(=O)C2CCC(CNC(=O)[C@@H]3Cc4ccccc4CN3)CC2)cc1 (stereo partly drawn),-3.3%,-29.0%,-1.7%,4.7%,27.2*,-1.0
CN(C(=O)CC1C(=O)NCCN1Cc1c(F)cccc1Cl)C1CCOCC1 (stereo not drawn),50.1µM*,?,-1.2%,6.3%,-2.1,0.1
C[C@@H](C(=O)Nc1nc2ccc(F)cc2s1)N1C(=O)C2CC=CCC2C1=O (stereo partly drawn),0.0%,6.5%,8.2%,-2.1%,23.4*,57.3
Cc1cc(C)cc(NC(=O)c2ccc(CN3CCc4ccccc4C3)cc2)c1,1.4%,-20.7%,-4.2%,-3.0%,-1.5,-19.3
O=C1CN(C(=O)Cc2ccc(F)cc2)C(c2ccccc2)c2cc(Cl)ccc2N1 (stereo not drawn),-2.3%,.,.,?,.,.
Cc1ccccc1NC(=O)Nc1nc2ccc(S(C)(=O)=O)cc2s1,-8.1%,5.7%,-1.2%,0.2%,13.8,+
CN(C)/C=C1\N=C(c2cccnc2Oc2ccc(Cl)cc2)OC1=O,0.7%,1.3%,3.5%,-12.4%,-2.4,18.7
CC(C)CC(=O)N=Nc1c(O)[nH]c2ccccc12,13.9%,1.6%,-4.4%[11.5 µM],-2.2%,26.2*,105.7*
CCOc1ccc(C(=O)Nc2ccc3oc(-c4ccc(C)cc4C)nc3c2)cc1Br,3.5%,.,.,-1.1%,.,.
Cc1ccc(OCCCSc2n[nH]c(N)n2)cc1,15.3%,-0.2%,4.4%,4.3%,15.0*,28.4
O=C(/C=C/c1ccc(F)cc1)NCc1cccs1,-1.8%,-0.1%,-0.2%,1.1%,26.2*,93.8*
NS(=O)(=O)Nc1cccc2cccnc12,.,.,.,.,-5.7,-8.4
CC1(c2nnnn2-c2ccc3c(c2)OCCO3)CCC(=O)N1Cc1cccnc1 (stereo not drawn),.,.,.,-5.9%,.,.
CC(C(O)c1ccccc1)N(C)CCOC(c1ccccc1)c1ccccc1 (stereo not drawn),.,.,.,-2.2%,.,.
CCc1cc2c(SCC(=O)c3ccccc3)ncnc2s1,?,0.9%,6.4%,0.8%,45.5*,73.4*
CCOc1ccccc1CNC(=O)CCNS(=O)(=O)c1ccc2[nH]c(=O)oc2c1,4.5%,-29.6%,9.6%,0.0%,-4.6,6.0
